Measured values published in PubChem BioAssay AID1159580 (chemical genetic matrix, 2015).
Out of some 5,500 compounds screened, about 2,000 (36%) were called active. Inconclusive results (about 18%) are left out. Rule as the data show it: active = normalized growth mostly below about 0.91 (no sharp cut-off); inconclusive = no clear call, values can overlap the other calls; inactive = mostly above about 0.92. The list shows a part of the results.

Experiment: chemical genetic growth profiling, strain panel (AID 1159580);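 also: tested at 20 µM; growth read once vehicle control cultures reached saturation at 30 °C; 1 = growth at the plate median or of vehicle wells; lower values mean less growth of the strain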
Settings: growth OD

Measured: normalized growth

C#CCCCCCCCCCCCC(O)CC(O)CO (configuration not stated)
inactive: S. cerevisiae deletion strains, locus YJR075W, strain HOC1, hits give low values 0.987 | S. cerevisiae deletion strains, locus YKL009W, strain mrt4, hits give low values 1 | S. cerevisiae deletion strains, locus YKL068W, hits give low values 1.01 | S. cerevisiae deletion strains, locus YKL085W, strain MDH1 (second series), hits give low values 1.01 | S. cerevisiae deletion strains, locus YKL085W, strain MDH1, hits give low values 1.01 | S. cerevisiae deletion strains, locus YKL160W, strain elf1, hits give low values 0.97 | S. cerevisiae deletion strains, locus YKL190W, strain CNB1, hits give low values 0.999 | S. cerevisiae deletion strains, locus YKR001C, strain vps1, hits give low values 1 | S. cerevisiae deletion strains, locus YKR026C, strain gcn3, hits give low values 0.982 | S. cerevisiae deletion strains, locus YKR091W, strain srl3, hits give low values 0.979 | S. cerevisiae deletion strains, locus YLL001W, strain dnm1, hits give low values 0.961 | S. cerevisiae deletion strains, locus YLL026W, hits give low values 0.993 | S. cerevisiae deletion strains, locus YLL041C, strain sdh2, hits give low values 0.986 | S. cerevisiae deletion strains, locus YLR027C, strain aat2, hits give low values 0.986 | S. cerevisiae deletion strains, locus YLR039C, strain RIC1, hits give low values 1.08 | S. cerevisiae deletion strains, locus YLR058C, strain SHM2, hits give low values 1 | S. cerevisiae deletion strains, locus YLR102C, strain apc9, hits give low values 1.01 | S. cerevisiae deletion strains, locus YLR221C, strain rsa3, hits give low values 0.974 | S. cerevisiae deletion strains, locus YLR258W, strain gsy2, hits give low values 0.99 | S. cerevisiae deletion strains, locus YLR262C, strain YPT6 (second series), hits give low values 0.966 | S. cerevisiae deletion strains, locus YLR262C, strain YPT6, hits give low values 1.07 | S. cerevisiae deletion strains, locus YLR268W, strain sec22, hits give low values 1 | S. cerevisiae deletion strains, locus YLR320W, strain mms22, hits give low values 0.946 | S. cerevisiae deletion strains, locus YLR330W, strain CHS5, hits give low values 0.99 | S. cerevisiae deletion strains, locus YLR342W, strain FKS1 (second series), hits give low values 0.975 | S. cerevisiae deletion strains, locus YLR342W, strain FKS1, hits give low values 0.985 | S. cerevisiae deletion strains, locus YLR357W, strain rsc2, hits give low values 0.954 | S. cerevisiae deletion strains, locus YLR370C, strain arc18, hits give low values 0.985 | S. cerevisiae deletion strains, locus YLR371W, strain rom2, hits give low values 1.01 | S. cerevisiae deletion strains, locus YLR384C, strain iki3, hits give low values 0.98 | S. cerevisiae deletion strains, locus YLR418C, strain cdc73, hits give low values 1.02 | S. cerevisiae deletion strains, locus YML016C, strain PPZ1, hits give low values 1 | S. cerevisiae deletion strains, locus YML032C, strain rad52, hits give low values 1.02 | S. cerevisiae deletion strains, locus YML120C, strain ndi1, hits give low values 0.986 | S. cerevisiae deletion strains, locus YML124C, strain tub3, hits give low values 1.01 | S. cerevisiae deletion strains, locus YMR058W, strain fet3, hits give low values 0.991 | S. cerevisiae deletion strains, locus YMR078C, strain ctf18, hits give low values 1 | S. cerevisiae deletion strains, locus YMR125W, strain sto1, hits give low values 0.967 | S. cerevisiae deletion strains, locus YMR129W, hits give low values 0.988 | S. cerevisiae deletion strains, locus YMR205C, strain PFK2, hits give low values 0.962 | S. cerevisiae deletion strains, locus YMR223W, strain ubp8, hits give low values 1.01 | S. cerevisiae deletion strains, locus YMR231W, strain pep5, hits give low values 0.974 | S. cerevisiae deletion strains, locus YMR263W, strain SAP30, hits give low values 1 | S. cerevisiae deletion strains, locus YMR307W, strain GAS1, hits give low values 1.19 | S. cerevisiae deletion strains, locus YNL067W, strain RPL9B, hits give low values 0.987 | S. cerevisiae deletion strains, locus YNL071W, strain lat1, hits give low values 0.988 | S. cerevisiae deletion strains, locus YNL128W, strain TEP1, hits give low values 1.01 | S. cerevisiae deletion strains, locus YNL153C, strain GIM3, hits give low values 1 | S. cerevisiae deletion strains, locus YNL209W, strain ssb2, hits give low values 0.996 | S. cerevisiae deletion strains, locus YNL233W, strain BNI4, hits give low values 0.991 | S. cerevisiae deletion strains, locus YNL248C, strain rpa49, hits give low values 0.97 | S. cerevisiae deletion strains, locus YNL250W, strain rad50, hits give low values 1.03 | S. cerevisiae deletion strains, locus YNL271C, strain bni1, hits give low values 1.02 | S. cerevisiae deletion strains, locus YNL298W, strain CLA4, hits give low values 1.01 | S. cerevisiae deletion strains, locus YNL307C, strain MCK1, hits give low values 0.98 | S. cerevisiae deletion strains, locus YNL322C, strain KRE1 (second series), hits give low values 0.978 | S. cerevisiae deletion strains, locus YNL322C, strain KRE1, hits give low values 1 | S. cerevisiae deletion strains, locus YNR049C, strain mso1, hits give low values 0.992 | S. cerevisiae deletion strains, locus YNR052C, strain pop2, hits give low values 1.01 | S. cerevisiae deletion strains, locus YOL006C, strain TOP1, hits give low values 0.96 | S. cerevisiae deletion strains, locus YOL012C, strain htz1 0.976 | S. cerevisiae deletion strains, locus YOL147C, strain pex11, hits give low values 1 | S. cerevisiae deletion strains, locus YOR001W, strain rrp6, hits give low values 0.998 | S. cerevisiae deletion strains, locus YOR061W, strain CKA2, hits give low values 0.921 | S. cerevisiae deletion strains, locus YOR069W, strain VPS5, hits give low values 1 | S. cerevisiae deletion strains, locus YOR070C, strain gyp1, hits give low values 0.977 | S. cerevisiae deletion strains, locus YOR080W, strain dia2, hits give low values 0.994 | S. cerevisiae deletion strains, locus YOR083W, strain WHI5, hits give low values 0.95 | S. cerevisiae deletion strains, locus YOR106W, strain vam3, hits give low values 0.977 | S. cerevisiae deletion strains, locus YOR136W, strain idh2, hits give low values 0.998 | S. cerevisiae deletion strains, locus YOR144C, strain elg1, hits give low values 1.01 | S. cerevisiae deletion strains, locus YOR184W, strain ser1, hits give low values 1.01 | S. cerevisiae deletion strains, locus YOR265W, strain rbl2, hits give low values 0.99 | S. cerevisiae deletion strains, locus YOR270C, strain vph1, hits give low values 0.944 | S. cerevisiae deletion strains, locus YOR290C, strain snf2, hits give low values 0.948 | S. cerevisiae deletion strains, locus YOR316C, strain cot1, hits give low values 1.01 | S. cerevisiae deletion strains, locus YPL051W, strain arl3, hits give low values 0.989 | S. cerevisiae deletion strains, locus YPL055C, strain LGE1, hits give low values 0.994 | S. cerevisiae deletion strains, locus YPL078C, strain atp4, hits give low values 0.981 | S. cerevisiae deletion strains, locus YPL106C, strain sse1, hits give low values 0.981 | S. cerevisiae deletion strains, locus YPL240C, strain hsp82, hits give low values 0.998 | S. cerevisiae deletion strains, locus YPL241C, strain CIN2, hits give low values 1 | S. cerevisiae deletion strains, locus YPL256C, strain CLN2, hits give low values 0.881 | S. cerevisiae deletion strains, locus YPR119W, strain clb2, hits give low values 1.01 | S. cerevisiae deletion strains, locus YPR141C, strain kar3, hits give low values 1.04 | S. cerevisiae deletion strains, locus YPR163C, strain tif3, hits give low values 0.997 | S. cerevisiae deletion strains, locus YPR167C, strain met16, hits give low values 1.01 | S. cerevisiae deletion strains, strain wtn01, hits give low values 1.01 | S. cerevisiae strains, strain wild type, hits give low values 0.992
active: S. cerevisiae deletion strains, locus YLR113W, strain HOG1, hits give low values 0.832 | S. cerevisiae deletion strains, locus YNL183C, strain NPR1, hits give low values 0.774 | S. cerevisiae deletion strains, locus YOR231W, strain MKK1, hits give low values 0.851
